# The panel holds about 79,000 compounds, 15% with a hit somewhere; the sample as a whole holds those more often. Unmarked numbers belong to inactive results. Active and inactive are the calls of the source. Rule as the data show it: active = growth inhibition above about 70%; inactive = the rest.
# Experiments:
# [1] = NCI Yeast Anticancer Drug Screen. Data for the rad50 strain (AID 155);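 also: 0% = growth of vehicle-only cultures of the same strain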; settings: S. cerevisiae rad50 strain growth inhibition, hits give high values
# Summary of the method: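 Cells are treated with compound, grown, and their growth is then scored against vehicle-only cultures of the same repair-deficient yeast strain.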
# [2] = NCI Yeast Anticancer Drug Screen. Data for the mec2-1 strain (AID 157); settings: S. cerevisiae mec2-1 strain, hits give high values
# Summary of the method: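 Using mec2-1 yeast: add compound, measure growth, express inhibition versus vehicle-treated cultures.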
# [3] = NCI Yeast Anticancer Drug Screen. Data for the sgs1 mgt1 strain (AID 161);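 also: 0% = growth of cultures given vehicle only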; settings: S. cerevisiae sgs1 mgt1 strain, hits give high values
# Summary of the method: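 This yeast growth screen uses a strain with defined DNA-repair lesions; compound-treated growth is compared with vehicle-treated growth.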
# [4] = NCI Yeast Anticancer Drug Screen. Data for the cln2 rad14 strain (AID 165);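 also: 0% = growth equal to vehicle treated cultures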; settings: S. cerevisiae cln2 rad14 strain, hits give high values
# Summary of the method: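 Yeast strain cln2 rad14, bearing defects in cell cycle control and DNA repair, serves as the test system; values reflect growth inhibition compared with vehicle.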
# [5] = NCI Yeast Anticancer Drug Screen. Data for the bub3 strain (AID 167); settings: S. cerevisiae bub3 mutant strain, hits give high values
# Summary of the method: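 Part of a panel of yeast mutants defective in DNA damage repair or cell cycle regulation. Each strain is grown with compound, and inhibition is calculated relative to solvent-treated cultures.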
# [6] = NCI Yeast Anticancer Drug Screen. Data for the mlh1 rad18 strain (AID 175); settings: S. cerevisiae mlh1 rad18 strain growth inhibition, hits give high values
# Summary of the method: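 Steps: expose repair-defective yeast to compound; measure growth; express inhibition against vehicle-treated controls.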
# [7] = at 5.0 µM (retest, dose inferred, filed as 0.5)
# [8] = at 50.0 µM (retest, dose inferred, filed as 5.0)
Compound,"growth inhibition [1, 7]","growth inhibition [1, 8]",growth inhibition ([1]; at 50.0 µM),"growth inhibition [2, 7]","growth inhibition [2, 8]",growth inhibition ([2]; at 50.0 µM),"growth inhibition [3, 7]","growth inhibition [3, 8]",growth inhibition ([3]; at 50.0 µM),"growth inhibition [4, 7]","growth inhibition [4, 8]",growth inhibition ([4]; at 50.0 µM),"growth inhibition [5, 7]","growth inhibition [5, 8]",growth inhibition ([5]; at 50.0 µM),"growth inhibition [6, 7]","growth inhibition [6, 8]",growth inhibition ([6]; at 50.0 µM)
CCOC(=O)C1C(O)=C(P(=O)(C2=C(O)C(C(=O)OCC)C(c3ccc(OC(C)=O)cc3)C(C(=O)O)C2=O)N(CCCl)CCCl)C(=O)C(C(=O)O)C1c1ccc(OC(C)=O)cc1 (stereo not given),16%,86% (active),45.6%,1%,85% (active),71.8% (active),11%,95% (active),52%,-5%,73% (active),66.2%,-4%,90% (active),54.4%,20%,92% (active),61.2%
O=C1c2ccccc2C[CH]1[Hg][Cl] (stereo not given),99% (active),99% (active),99.2% (active),100% (active),100% (active),99.5% (active),100% (active),99% (active),99.3% (active),99% (active),99% (active),96.2% (active),99% (active),99% (active),98.7% (active),99% (active),99% (active),99.3% (active)
COc1ccc(CC2C(=O)NC(C)C(=O)N(C)C3C(=O)N(C)C(Cc4ccc(O)c(c4)Oc4ccc(cc4)C3O)C(=O)NC(C)C(=O)NC(C)C(=O)N2C)cc1 (stereo not given) (tested in a mixture with another compound),31%,99% (active),83.2% (active),28%,100% (active),78% (active),37%,99% (active),86.3% (active),41%,98% (active),78.5% (active),34%,99% (active),83.3% (active),32%,98% (active),69.3%
COC12C(COC(N)=O)C3=C(C(=O)C(C)=C(NC(C)C)C3=O)N1CC1NC12 (stereo not given),5%,59%,47.6%,10%,72% (active),47.9%,13%,61%,48%,2%,76% (active),52%,1%,35%,30.4%,31%,92% (active),78.6% (active)
O=C(O)c1cccc2cccc(C(=O)O)c12.[Hg],99% (active),99% (active),99.4% (active),100% (active),100% (active),99.5% (active),100% (active),99% (active),99.7% (active),99% (active),99% (active),98.5% (active),99% (active),99% (active),99.2% (active),99% (active),99% (active),99.6% (active)
O=[N+]([O-])c1ccc(NP(=S)(Nc2ccc([N+](=O)[O-])cc2)c2ccccc2)cc1,28%,91% (active),93% (active),38%,94% (active),95.6% (active),6%,89% (active),91.5% (active),56%,88% (active),90.8% (active),64%,90% (active),95% (active),68%,77% (active),94.3% (active)
CN(C)C(=S)[S][Hg][c]1ccccc1,64%,87% (active),91.3% (active),69%,75% (active),93.4% (active),101% (active),99% (active),93.7% (active),54%,99% (active),92.8% (active),101% (active),100% (active),92.1% (active),52%,70% (active),91.5% (active)
O=C(CBr)OCC(Br)CBr (stereo not given),98% (active),39%,99.2% (active),99% (active),50%,99% (active),99% (active),36%,99.3% (active),97% (active),-4%,98.8% (active),99% (active),83% (active),99.3% (active),99% (active),49%,98.8% (active)
C[CH2][Sn]([Br])([CH2]C)[c]1ccccc1CN(C)C,30%,76% (active),46.2%,23%,69%,65.5%,9%,77% (active),87.8% (active),34%,53%,71.2% (active),11%,78% (active),86.8% (active),22%,79% (active),86.7% (active)
COc1c(Cl)[c]([Hg][O]C(C)=O)c(NCC(C)=O)c(OC)[c]1[Hg][O]C(C)=O,80% (active),94% (active),87.3% (active),99% (active),94% (active),90.5% (active),99% (active),95% (active),90.8% (active),35%,95% (active),89.4% (active),99% (active),94% (active),89.4% (active),95% (active),94% (active),86.4% (active)
O=C(CCCc1ccccc1)[O][Hg][c]1ccccc1,99% (active),99% (active),99.7% (active),100% (active),99% (active),99.7% (active),98% (active),99% (active),99.6% (active),99% (active),99% (active),99.2% (active),99% (active),99% (active),99.2% (active),99% (active),99% (active),99% (active)
O=c1oc2ccccc2c(O)c1C(C/C(CCN1CCCC1)=N/O)c1ccccc1 (stereo not given),28%,28%,79.8% (active),22%,22%,81.7% (active),16%,16%,76.8% (active),-3%,-3%,64.2%,9%,9%,72.4% (active),10%,10%,79.2% (active)
CC(=O)c1ccc([As]=O)cc1 (stereo not given),16%,100% (active),99.8% (active),19%,100% (active),99.8% (active),13%,99% (active),99.8% (active),-9%,99% (active),99.4% (active),-8%,100% (active),99.5% (active),14%,100% (active),99.5% (active)
CCC[CH2][Sn]1([CH2]CCC)[O]CC(CN2CCOCC2)[O]1 (stereo not given),27%,34%,87.7% (active),17%,35%,91% (active),34%,41%,91% (active),26%,31%,88.8% (active),22%,27%,90.3% (active),45%,44%,88.8% (active)
ClCCN(CCCl)CCN1c2ccc3ccccc3c2Sc2ccc3ccccc3c21,-3%,2%,32.7%,0%,37%,16.5%,-13%,61%,85% (active),2%,1%,-19.2%,1%,79% (active),20.8%,-1%,53%,67.9%
CC[CH](C)[Sn](=[O])[c]1ccccc1 (stereo not given),15%,95% (active),81.1% (active),28%,93% (active),80.7% (active),16%,93% (active),21.9%,15%,90% (active),28.1%,10%,96% (active),20.9%,11%,95% (active),75.8% (active)
O=C(CBr)Nc1ccc(Cl)cc1,99% (active),99% (active),98.8% (active),99% (active),99% (active),99.3% (active),99% (active),99% (active),99.6% (active),98% (active),99% (active),98.7% (active),98% (active),99% (active),99.4% (active),98% (active),98% (active),99.2% (active)
CC1=CC(=C2C=CC(=[N+](C)C)C=C2)C=C(C)S1,21%,72% (active),55.6%,10%,91% (active),71.6% (active),9%,94% (active),87.3% (active),7%,82% (active),77.7% (active),-2%,96% (active),87.7% (active),11%,90% (active),87% (active)
Cl[C](Cl)(Cl)[Hg][C](Cl)(Cl)Cl,80% (active),96% (active),89.8% (active),90% (active),94% (active),92.7% (active),100% (active),100% (active),92.8% (active),99% (active),99% (active),91.5% (active),100% (active),97% (active),91.3% (active),78% (active),95% (active),90.2% (active)
Clc1ccc(Cl)c(Cl)c1,-10%,99% (active),98.4% (active),-3%,97% (active),99% (active),-6%,98% (active),98.8% (active),8%,92% (active),96.5% (active),-8%,98% (active),62%,2%,99% (active),98.2% (active)

# Reference: PubChem BioAssay (NCI)
